Consider three compounds from PubChem BioAssay (EPA / NIEHS).

The structures appear in SMILES notation. The source made the active and inactive calls. Rule for the calls: active = hit-call score of the fitted dose curve at least 0.9, where 1 is the maximum; inactive = score below 0.9.

Read-out in assay [1]: TIMP metallopeptidase inhibitor 1 (TIMP1), TIMP1 (gene 7076)
Nature of the assay: BSK_hDFCGF_TIMP1: BioMAP Diversity Plus: hDFCGF Assay for TIMP metallopeptidase inhibitor 1 (TIMP1) Biomarker Activity (AID 2283062). Conditions: primary human foreskin fibroblasts; actives raise or lower the signal. An outline of the steps:
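Primary human foreskin fibroblasts in the hDFCGF system were dosed with compound for 24 h, then TIMP-1 was measured by ELISA. Activity was fitted bidirectionally relative to DMSO control; parallel SRB staining assessed cytotoxicity.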

Read-out in assay [2]: Monokine induced gamma interferon (MIG), CXCL9 (gene 4283)
The experiment in a line: BSK_hDFCGF_MIG: BioMAP Diversity Plus: hDFCGF Assay for Monokine induced gamma interferon (MIG) Biomarker Activity (AID 2283063). Conditions: primary human foreskin fibroblasts; actives raise or lower the signal. In a few lines:
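ELISA read-out of MIG from primary human dermal fibroblasts 24 h post-dosing. Gain or loss of signal fitted bidirectionally, DMSO as baseline.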

Read-out in assay [3]: Matrix Metallopeptidase 1 (MMP1), MMP1 (gene 4312)
The experiment in a line: BSK_hDFCGF_MMP1: BioMAP Diversity Plus: hDFCGF Assay for Matrix Metallopeptidase 1 (MMP1) Biomarker Activity (AID 2283064). Conditions: primary human foreskin fibroblasts; actives raise or lower the signal. In a few lines:
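hDFCGF primary fibroblasts (human foreskin); chemical added; 24 h; MMP1 by ELISA; bidirectional fit vs DMSO.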

Read-out in assay [4]: Vascular cell adhesion molecule 1 (VCAM1), VCAM1 (gene 7412)
The experiment in a line: BSK_hDFCGF_VCAM1: BioMAP Diversity Plus: hDFCGF Assay for Vascular cell adhesion molecule 1 (VCAM1) Biomarker Activity (AID 2283065).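 For AC50: VCAM-1 protein level quantified by ELISA after 24 h chemical exposure.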 Conditions: primary human foreskin fibroblasts; actives raise or lower the signal. An outline of the steps:
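Primary human foreskin fibroblasts (hDFCGF system) were dosed with chemical and VCAM-1 was measured by ELISA 24 h later. Bidirectional curve fitting used DMSO as negative control and activity baseline.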

Read-out in assay [5]: Plasminogen activator inhibitor-1 (PAI1), SERPINE1 (gene 5054)
Nature of the assay: BSK_hDFCGF_PAI1: BioMAP Diversity Plus: hDFCGF Assay for Plasminogen activator inhibitor-1 (PAI1) Biomarker Activity (AID 2283066). Conditions: primary human foreskin fibroblasts; actives raise or lower the signal. An outline of the steps: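 Primary dermal fibroblasts (human foreskin), hDFCGF system; compound 24 h; PAI-1 by ELISA; bidirectional fit vs DMSO control.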

Read-out in assay [6]: Intercellular Adhesion Molecule 1 (ICAM1), ICAM1 (gene 3383)
The experiment in a line: BSK_KF3CT_ICAM1: BioMAP Diversity Plus: KF3CT Assay for Intercellular Adhesion Molecule 1 (ICAM1) Biomarker Activity (AID 2283067). The following applies: primary human keratinocytes with fibroblasts; actives raise or lower the signal. An outline of the steps: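 Human keratinocyte plus foreskin fibroblast primary co-culture was exposed to chemical for 24 h. ICAM-1 was then quantified by ELISA, and the data were fit bidirectionally against DMSO as the negative control and baseline.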

Read-out in assay [7]: Interferon-gamma inducible Protein 10 (IP10), CXCL10 (gene 3627)
Nature of the assay: BSK_KF3CT_IP10: BioMAP Diversity Plus: KF3CT Assay for Interferon-gamma inducible Protein 10 (IP10) Biomarker Activity (AID 2283068). Conditions: primary human keratinocytes with fibroblasts; actives raise or lower the signal. In a few lines: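 Human keratinocyte plus foreskin fibroblast primary co-culture exposed to test chemical for 24 h; IP-10 measured by ELISA. Concentration-response fitted bidirectionally against DMSO control as baseline.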

A short description of assay [8]: BSK_KF3CT_SRB: Viability Assessment in the BioMAP Diversity Plus: KF3CT Assay (AID 2283069).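 Note: total protein by sulforhodamine B staining as a cytotoxicity measure; read 24 h after compound addition; fitted for both signal gain and loss against DMSO baseline.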 The following applies: primary human keratinocytes with fibroblasts. An outline of the steps:
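Keratinocytes co-cultured with foreskin fibroblasts (human primary); chemical added, 24 h; fix 10% TCA, stain 0.1% SRB, A560. Bidirectional fit vs DMSO.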

Read-out in assay [9]: Interleukin-1 alpha (IL1a), IL1A (gene 3552)
The experiment in a line: BSK_KF3CT_IL1a: BioMAP Diversity Plus: KF3CT Assay for Interleukin-1 alpha (IL1a) Biomarker Activity (AID 2283070). The following applies: primary human keratinocytes with fibroblasts; actives raise or lower the signal. In a few lines:
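Chemicals were dosed onto co-cultured human keratinocytes and foreskin fibroblasts, IL-1a was quantified by ELISA at 24 h, and activity was fitted in both directions relative to DMSO controls.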

Read-out in assay [10]: TIMP metallopeptidase inhibitor 2 (TIMP2), TIMP2 (gene 7077)
Nature of the assay: BSK_KF3CT_TIMP2: BioMAP Diversity Plus: KF3CT Assay for TIMP metallopeptidase inhibitor 2 (TIMP2) Biomarker Activity (AID 2283071). The following applies: primary human keratinocytes with fibroblasts; actives raise or lower the signal. In a few lines:
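Cells: human keratinocytes co-cultured with foreskin fibroblasts. Treat with chemical, 24 h. Measure TIMP-2 by ELISA; fit curves bidirectionally vs DMSO baseline.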

Read-out in assay [11]: Transforming growth factor beta 1 (TGFb1), TGFB1 (gene 7040)
The experiment in a line: BSK_KF3CT_TGFb1: BioMAP Diversity Plus: KF3CT Assay for Transforming growth factor beta 1 (TGFb1) Biomarker Activity (AID 2283072). Conditions: primary human keratinocytes with fibroblasts; actives raise or lower the signal. In a few lines: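 Primary human skin cells (keratinocytes, foreskin fibroblasts) were co-cultured, exposed to test chemical and sampled at 24 h. TGF-b1 levels were measured by ELISA and fitted bidirectionally relative to DMSO.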

Read-out in assay [12]: C-C motif chemokine 2 (Homo sapiens) (UniProt P13500)
The experiment in a line: BSK_KF3CT_MCP1: BioMAP Diversity Plus: KF3CT Assay for Monocyte Chemoattractant Protein 1 (MCP1/CCL2) Biomarker Activity (AID 2283073). The following applies: primary human keratinocytes with fibroblasts; actives raise or lower the signal. In a few lines: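 Human keratinocyte plus foreskin fibroblast primary co-culture exposed to chemical for 24 h. MCP-1 levels measured by ELISA. Bidirectional curve fitting relative to DMSO negative control as baseline.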

Read-out in assay [13]: Matrix Metallopeptidase 9 (MMP9), MMP9 (gene 4318)
The experiment in a line: BSK_KF3CT_MMP9: BioMAP Diversity Plus: KF3CT Assay for Matrix Metallopeptidase 9 (MMP9) Biomarker Activity (AID 2283074).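 For AC50: MMP9 protein level quantified by ELISA in the co-culture.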 Conditions: primary human keratinocytes with fibroblasts; actives raise or lower the signal. In a few lines:
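Human keratinocyte/foreskin fibroblast co-culture; compound added; 24 h; MMP-9 by ELISA; bidirectional fit vs DMSO baseline.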

Read-out in assay [14]: CD40, CD40 (gene 958)
The experiment in a line: BSK_LPS_CD40: BioMAP Diversity Plus: LPS Assay for CD40 Biomarker Activity (AID 2283076). The following applies: primary human HUVEC with PBMC; actives raise or lower the signal. In a few lines: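 Primary human umbilical vein endothelial cells co-cultured with peripheral blood mononuclear cells, LPS-stimulated, were dosed with chemical and read 24 h later. CD40 levels were measured by ELISA and fitted bidirectionally against DMSO as negative control and baseline.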

Read-out in assay [15]: E-selectin (Homo sapiens) (UniProt P16581)
Nature of the assay: BSK_LPS_Eselectin: BioMAP Diversity Plus: LPS Assay for Eselectin Biomarker Activity (AID 2283077). The following applies: primary human HUVEC with PBMC; actives raise or lower the signal. In a few lines: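 Human umbilical vein endothelial cells co-cultured with peripheral blood mononuclear cells under LPS stimulation; E-selectin measured by ELISA 24 h after chemical dosing. Activity fitted bidirectionally against DMSO as negative control and baseline.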

Read-out in assay [16]: Interleukin-8 (IL8), CXCL8 (gene 3576)
The experiment in a line: BSK_LPS_IL8: BioMAP Diversity Plus: LPS Assay for Interleukin-8 (IL8) Biomarker Activity (AID 2283078). The following applies: primary human HUVEC with PBMC; actives raise or lower the signal. In a few lines: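 Human umbilical vein endothelial cells co-cultured with PBMC were stimulated with LPS; IL-8 levels were measured by ELISA 24 h after chemical dosing. Activity was fitted bidirectionally against DMSO as negative control and baseline.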

The nature of assay [17]: BSK_LPS_SRB: Viability Assessment in the BioMAP Diversity Plus: LPS Assay (AID 2283079).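 Note: total protein by sulforhodamine B absorbance as a cytotoxicity measure; measured one day after compound addition; fitted in both directions against DMSO so loss or gain of signal counts.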 Conditions: primary human HUVEC with PBMC. An outline of the steps: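 Human umbilical vein endothelial cells co-cultured with PBMC (LPS system) were dosed for 24 h. Total protein was stained with 0.1% sulforhodamine B after 10% TCA fixation, read at 560 nm, and fitted bidirectionally against DMSO baseline.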

Read-out in assay [18]: Interleukin-1 alpha (IL1a), IL1A (gene 3552)
Nature of the assay: BSK_LPS_IL1a: BioMAP Diversity Plus: LPS Assay for Interleukin-1 alpha (IL1a) Biomarker Activity (AID 2283080). The following applies: primary human HUVEC with PBMC; actives raise or lower the signal. In a few lines:
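Human umbilical vein endothelial cells co-cultured with peripheral blood mononuclear cells were LPS-stimulated and exposed to test chemicals for 24 h. IL-1 alpha was quantified by ELISA, with bidirectional curve fitting against DMSO as the negative control and baseline.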

Read-out in assay [19]: Monocyte Chemoattractant Protein-1 (MCP1), CCL2 (gene 6347)
The experiment in a line: BSK_LPS_MCP1: BioMAP Diversity Plus: LPS Assay for Monocyte Chemoattractant Protein-1 (MCP1) Biomarker Activity (AID 2283081).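 For AC50: co-culture stimulated with LPS; secreted MCP-1 protein quantified by ELISA in culture supernatant.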 The following applies: primary human HUVEC with PBMC; actives raise or lower the signal. In a few lines:
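HUVEC plus PBMC co-culture (human primary cells, LPS system) exposed to test chemical for 24 h; MCP-1 measured by ELISA. Bidirectional curve fitting against DMSO baseline; parallel SRB total-protein staining flags overt cytotoxicity.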

Read-out in assay [20]: urokinase plasminogen activator (uPA), PLAU (gene 5328)
Nature of the assay: BSK_KF3CT_uPA: BioMAP Diversity Plus: KF3CT Assay for urokinase plasminogen activator (uPA) Biomarker Activity (AID 2283075). Conditions: primary human keratinocytes with fibroblasts; actives raise or lower the signal. An outline of the steps: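 ELISA readout of uPA, analyzed for signal gain or loss relative to DMSO, from a human primary keratinocyte–foreskin fibroblast co-culture measured 24 h after chemical treatment.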

E-selectin (Homo sapiens), sequence (P16581 whole entry, looked up): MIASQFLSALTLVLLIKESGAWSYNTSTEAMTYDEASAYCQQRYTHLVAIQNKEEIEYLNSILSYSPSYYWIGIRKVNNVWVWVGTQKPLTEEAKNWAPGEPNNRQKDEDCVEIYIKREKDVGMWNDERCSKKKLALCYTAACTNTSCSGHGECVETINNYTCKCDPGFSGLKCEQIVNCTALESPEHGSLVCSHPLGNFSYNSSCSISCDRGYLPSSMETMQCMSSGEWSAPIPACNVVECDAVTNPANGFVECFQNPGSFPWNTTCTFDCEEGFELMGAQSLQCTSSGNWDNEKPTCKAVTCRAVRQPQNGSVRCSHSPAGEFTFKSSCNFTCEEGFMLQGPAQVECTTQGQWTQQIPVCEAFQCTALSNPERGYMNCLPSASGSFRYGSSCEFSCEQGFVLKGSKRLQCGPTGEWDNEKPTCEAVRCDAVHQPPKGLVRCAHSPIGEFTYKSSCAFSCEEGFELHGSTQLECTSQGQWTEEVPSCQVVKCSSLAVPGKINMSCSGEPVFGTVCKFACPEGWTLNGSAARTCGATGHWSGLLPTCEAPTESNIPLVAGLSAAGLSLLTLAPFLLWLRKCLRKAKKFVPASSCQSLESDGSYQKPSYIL

Consider `O=C(CCCCCCCCc1cccnc1)N1CCC(C=C(c2ccccc2)c2ccccc2)CC1`, for which the AC50 was 7.71 µM (active) in [1]; 11.5 µM (active) in assay [2]; 9.34 µM (active) in assay [3]; 8.47 µM (active) in [4]; 5.88 µM (active) in assay [5]; 16.6 µM (active) in [6]. Further, the AC50 in [7] is 15.5 µM (active); in [8] it was 14.7 µM (active); in assay [9], 16.9 µM (active); in assay [10] it was 10.8 µM (active); in assay [11], 10.1 µM (active); in assay [12], 16.9 µM (active). Moreover, the AC50 in [13] is 7.47 µM (active); in [14], 8.31 µM (active); in assay [15] it was 14.4 µM (active); in assay [16], 12 µM (active); in assay [17], 11.7 µM (active); in assay [18], 9.81 µM (active). The AC50 in assay [19] was 10.1 µM (active).
Consider `CC(=O)c1ccc2c(c1)[C@H](NC(=O)c1ccc(F)cc1)[C@@H](O)C(C)(C)O2`, for which the result in assay [1], in [2], in assay [3], in [4], in [5] and in assay [6] was inactive. Also, the outcome in assay [7], in assay [8], in [9], in assay [10], in assay [11] and in assay [12] was inactive. In addition, the outcome in [13], in assay [14], in [15], in [16], in [17] and in assay [18] was inactive. For the same compound, the result in assay [19] was inactive.
Turning to `CCOC(=O)COc1ccc2c(c1)CC(NCC(O)c1cccc(Cl)c1)CC2` (stereo not drawn), the AC50 in [1] is 28.8 µM (active); in assay [2], 26.8 µM (active); in assay [3], 33.9 µM (active); in assay [4], 21.9 µM (active); in [5], 31.7 µM (active); in [14] it was 29 µM (active). Besides, the AC50 in assay [16] is 27.4 µM (active); in assay [17], 28.4 µM (active); in [18], 18.3 µM (active); in assay [19], 29.2 µM (active). For the same compound, the outcome in [6], in assay [7], in [8], in assay [9], in assay [10] and in assay [11] was inactive. Moreover, the result in assay [12], in assay [13], in assay [20] and in assay [15] was inactive.

For orientation: AC50 means the concentration giving half of the maximal activity seen.
